Measured values as given in PubChem BioAssay AID1159580 (chemical genetic matrix, 2015).
Hit rate of the full screen: of about 5,500 compounds, about 2,000 (36%) were called active. Not shown: some 18% with an inconclusive outcome. Rule as the data show it: active = normalized growth mostly below about 0.91 (no sharp cut-off); inconclusive = no clear call, values can overlap the other calls; inactive = mostly above about 0.92. This is one part of the list.

Experiment: chemical genetic growth profiling, strain panel (AID 1159580);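 also: tested at 20 µM; growth read once vehicle control cultures reached saturation at 30 °C; 1 = growth at the plate median or of vehicle wells; lower values mean less growth of the strain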
Details: growth OD

Measured: normalized growth

COc1cc(NS(=O)(=O)c2ccc(N)cc2)nc(OC)n1
inactive: S. cerevisiae deletion strains, locus YJR066W, strain TOR1, active compounds read low 0.933 | S. cerevisiae deletion strains, locus YKL009W, strain mrt4, active compounds read low 0.985 | S. cerevisiae deletion strains, locus YKL068W, active compounds read low 0.984 | S. cerevisiae deletion strains, locus YKL085W, strain MDH1 (second series), active compounds read low 0.991 | S. cerevisiae deletion strains, locus YKL085W, strain MDH1, active compounds read low 0.991 | S. cerevisiae deletion strains, locus YKL160W, strain elf1, active compounds read low 0.969 | S. cerevisiae deletion strains, locus YKL190W, strain CNB1, active compounds read low 0.999 | S. cerevisiae deletion strains, locus YKR001C, strain vps1, active compounds read low 1 | S. cerevisiae deletion strains, locus YKR026C, strain gcn3, active compounds read low 0.973 | S. cerevisiae deletion strains, locus YKR091W, strain srl3, active compounds read low 0.982 | S. cerevisiae deletion strains, locus YLL001W, strain dnm1, active compounds read low 0.982 | S. cerevisiae deletion strains, locus YLL026W, active compounds read low 0.992 | S. cerevisiae deletion strains, locus YLL041C, strain sdh2, active compounds read low 0.992 | S. cerevisiae deletion strains, locus YLR027C, strain aat2, active compounds read low 0.988 | S. cerevisiae deletion strains, locus YLR039C, strain RIC1, active compounds read low 0.997 | S. cerevisiae deletion strains, locus YLR058C, strain SHM2, active compounds read low 0.982 | S. cerevisiae deletion strains, locus YLR102C, strain apc9, active compounds read low 0.985 | S. cerevisiae deletion strains, locus YLR113W, strain HOG1, active compounds read low 0.961 | S. cerevisiae deletion strains, locus YLR221C, strain rsa3, active compounds read low 0.986 | S. cerevisiae deletion strains, locus YLR258W, strain gsy2, active compounds read low 0.979 | S. cerevisiae deletion strains, locus YLR262C, strain YPT6 (second series), active compounds read low 0.952 | S. cerevisiae deletion strains, locus YLR262C, strain YPT6, active compounds read low 0.97 | S. cerevisiae deletion strains, locus YLR268W, strain sec22, active compounds read low 0.98 | S. cerevisiae deletion strains, locus YLR320W, strain mms22, active compounds read low 0.972 | S. cerevisiae deletion strains, locus YLR330W, strain CHS5, active compounds read low 0.984 | S. cerevisiae deletion strains, locus YLR342W, strain FKS1 (second series), active compounds read low 0.95 | S. cerevisiae deletion strains, locus YLR342W, strain FKS1, active compounds read low 0.986 | S. cerevisiae deletion strains, locus YLR357W, strain rsc2, active compounds read low 0.921 | S. cerevisiae deletion strains, locus YLR370C, strain arc18, active compounds read low 0.977 | S. cerevisiae deletion strains, locus YLR371W, strain rom2, active compounds read low 0.982 | S. cerevisiae deletion strains, locus YLR384C, strain iki3, active compounds read low 0.97 | S. cerevisiae deletion strains, locus YLR418C, strain cdc73, active compounds read low 0.969 | S. cerevisiae deletion strains, locus YML016C, strain PPZ1, active compounds read low 0.983 | S. cerevisiae deletion strains, locus YML032C, strain rad52, active compounds read low 0.983 | S. cerevisiae deletion strains, locus YML120C, strain ndi1, active compounds read low 0.972 | S. cerevisiae deletion strains, locus YML124C, strain tub3, active compounds read low 0.988 | S. cerevisiae deletion strains, locus YMR058W, strain fet3, active compounds read low 0.996 | S. cerevisiae deletion strains, locus YMR078C, strain ctf18, active compounds read low 0.984 | S. cerevisiae deletion strains, locus YMR125W, strain sto1, active compounds read low 0.978 | S. cerevisiae deletion strains, locus YMR129W, active compounds read low 0.983 | S. cerevisiae deletion strains, locus YMR205C, strain PFK2, active compounds read low 0.971 | S. cerevisiae deletion strains, locus YMR223W, strain ubp8, active compounds read low 0.987 | S. cerevisiae deletion strains, locus YMR231W, strain pep5, active compounds read low 0.982 | S. cerevisiae deletion strains, locus YMR307W, strain GAS1, active compounds read low 0.933 | S. cerevisiae deletion strains, locus YNL067W, strain RPL9B, active compounds read low 1.01 | S. cerevisiae deletion strains, locus YNL071W, strain lat1, active compounds read low 0.975 | S. cerevisiae deletion strains, locus YNL153C, strain GIM3, active compounds read low 1.04 | S. cerevisiae deletion strains, locus YNL183C, strain NPR1, active compounds read low 0.943 | S. cerevisiae deletion strains, locus YNL209W, strain ssb2, active compounds read low 0.97 | S. cerevisiae deletion strains, locus YNL233W, strain BNI4, active compounds read low 1 | S. cerevisiae deletion strains, locus YNL248C, strain rpa49, active compounds read low 0.969 | S. cerevisiae deletion strains, locus YNL250W, strain rad50, active compounds read low 0.988 | S. cerevisiae deletion strains, locus YNL271C, strain bni1, active compounds read low 0.978 | S. cerevisiae deletion strains, locus YNL298W, strain CLA4, active compounds read low 0.962 | S. cerevisiae deletion strains, locus YNL307C, strain MCK1, active compounds read low 0.981 | S. cerevisiae deletion strains, locus YNL322C, strain KRE1 (second series), active compounds read low 0.976 | S. cerevisiae deletion strains, locus YNL322C, strain KRE1, active compounds read low 0.996 | S. cerevisiae deletion strains, locus YNR049C, strain mso1, active compounds read low 0.979 | S. cerevisiae deletion strains, locus YNR052C, strain pop2, active compounds read low 0.986 | S. cerevisiae deletion strains, locus YOL006C, strain TOP1, active compounds read low 1.05 | S. cerevisiae deletion strains, locus YOL012C, strain htz1 0.758 | S. cerevisiae deletion strains, locus YOL147C, strain pex11, active compounds read low 0.978 | S. cerevisiae deletion strains, locus YOR001W, strain rrp6, active compounds read low 0.988 | S. cerevisiae deletion strains, locus YOR061W, strain CKA2, active compounds read low 0.977 | S. cerevisiae deletion strains, locus YOR069W, strain VPS5, active compounds read low 0.985 | S. cerevisiae deletion strains, locus YOR070C, strain gyp1, active compounds read low 0.981 | S. cerevisiae deletion strains, locus YOR080W, strain dia2, active compounds read low 0.966 | S. cerevisiae deletion strains, locus YOR083W, strain WHI5, active compounds read low 0.981 | S. cerevisiae deletion strains, locus YOR106W, strain vam3, active compounds read low 0.977 | S. cerevisiae deletion strains, locus YOR136W, strain idh2, active compounds read low 0.991 | S. cerevisiae deletion strains, locus YOR144C, strain elg1, active compounds read low 0.992 | S. cerevisiae deletion strains, locus YOR184W, strain ser1, active compounds read low 0.991 | S. cerevisiae deletion strains, locus YOR231W, strain MKK1, active compounds read low 0.968 | S. cerevisiae deletion strains, locus YOR265W, strain rbl2, active compounds read low 0.992 | S. cerevisiae deletion strains, locus YOR270C, strain vph1, active compounds read low 0.965 | S. cerevisiae deletion strains, locus YOR290C, strain snf2, active compounds read low 0.991 | S. cerevisiae deletion strains, locus YOR316C, strain cot1, active compounds read low 0.988 | S. cerevisiae deletion strains, locus YPL051W, strain arl3, active compounds read low 0.973 | S. cerevisiae deletion strains, locus YPL055C, strain LGE1, active compounds read low 1.03 | S. cerevisiae deletion strains, locus YPL078C, strain atp4, active compounds read low 0.965 | S. cerevisiae deletion strains, locus YPL106C, strain sse1, active compounds read low 0.976 | S. cerevisiae deletion strains, locus YPL240C, strain hsp82, active compounds read low 0.98 | S. cerevisiae deletion strains, locus YPL241C, strain CIN2, active compounds read low 0.994 | S. cerevisiae deletion strains, locus YPL256C, strain CLN2, active compounds read low 0.966 | S. cerevisiae deletion strains, locus YPR119W, strain clb2, active compounds read low 0.989 | S. cerevisiae deletion strains, locus YPR141C, strain kar3, active compounds read low 0.982 | S. cerevisiae deletion strains, locus YPR163C, strain tif3, active compounds read low 0.973 | S. cerevisiae deletion strains, locus YPR167C, strain met16, active compounds read low 0.986 | S. cerevisiae deletion strains, strain wtn01, active compounds read low 0.981 | S. cerevisiae strains, strain wild type, active compounds read low 0.991
